Assay [1] is described as follows: qHTS assay for small molecule activators of the p53 signaling pathway (AID 651743; active = well fitted activation curve with a large enough effect in the signal ratio, not every such curve was filed as active; the % refers to the signal ratio; note: potency is the fitted concentration of half-maximal effect; for activation: % of control where 0% means no effect). The settings on record: HCT-116 p53RE-bla, beta-lactamase FRET ratio, 16 h; activation: stronger effect = higher value. The method in brief: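 p53RE-bla HCT-116 cells with a stably integrated beta-lactamase reporter under p53 response elements were plated, rested 5 hours at 37 C/5% CO2, then exposed to compounds in DMSO for 16 hours at 37 C. LiveBLAzer B/G FRET substrate was read after 2 hours at room temperature.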

Assay [2] addresses Arylsulfatase A (Homo sapiens) (UniProt P15289). Briefly: qHTS screen for enhancers of Arylsulfatase A (ASA1): LOPAC Validation Assay (AID 720538). Particulars: ASA enzyme activity, LOPAC qHTS enhancer assay; series mostly up to 57.5 µM. The method in brief: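 SV40-transformed fibroblasts from an MLD patient (ASA-I179S) were treated with compound for 48 h at 37 C. They were then lysed with 0.5 mM pNCS substrate (final) for 14 h at room temperature and stopped with NaOH; signal read by fluorescence (Ex 525/Em 598 nm), with increase denoting enhanced activity.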
(In general: In qHTS, concentration-response curves come from the screen itself.)

Assay [3] in a line: qHTS for differential inhibitors of proliferation of Plasmodium falciparum line GB4 (AID 1816).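 Note: potency is the fitted concentration of half-maximal effect; parasite growth measured after 72 h incubation.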 Particulars: Potency: Plasmodium falciparum GB4 proliferation inhibition; series mostly up to 28.7 µM.
Assay [4] concerns the target Chromobox protein homolog 1 (Homo sapiens) (UniProt P83916). In words: qHTS Validation Assay for Inhibitors of HP1-beta Chromodomain Interactions with Methylated Histone Tails (AID 488953). Note: potency is the fitted concentration of half-maximal effect; nearly all actives have a fitted effect of over 50% in size. The settings on record: HP1-beta chromodomain / methylated histone peptide binding assay; series mostly up to 114 µM. The gist of the method: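 Measured as loss of AlphaScreen luminescence from streptavidin donor and nickel acceptor beads (10 ug/mL final) bridging HP1-beta and biotin-H3(1-18)K9me3, each 50 nM. Compounds met the preassembled complex for 30 min at RT.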

Assay [5] can be described thus: Cell Viability - Jurkat (AID 426;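 active = dose-dependent loss of cell ATP signal giving a full or clear fitted curve, ranked by lower potency value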;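 note: potency is the fitted concentration of half-maximal effect; cells exposed to compound for 40 hours at 37 °C before ATP read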). Particulars: qHTS. The method in brief:
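Seed 5000 Jurkat E6-1 cells/well; add compound; incubate 40 hr at 37 °C; add CellTiter-Glo; wait 20 min at room temperature; read luminescence. Fit concentration-response with Hill equation for AC50.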

Assay [6] in a line: Cellular Toxicity (caspase-3) Jurkat (AID 655).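 Note: cells exposed to compound for 16 h at 37 °C before reading.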 The settings on record: Jurkat caspase-3 activation, luminescence, DMSO = 0%, tamoxifen = 100%; series mostly up to 92.2 µM. The gist of the method: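 Jurkat cells (5000/well) in complete medium exposed 16 h at 37 C; caspase-3/7 activity read by Caspase-Glo luminescence after 20 min at room temperature. Normalized to DMSO and 100 uM tamoxifen; AC50 from Hill fits.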

A short description of assay [7]: Cell Viability - LYMP2-001 (AID 921).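 Note: 0% = DMSO only and full inhibition = tetraoctylammonium bromide control wells; nearly all actives have a fitted effect of over 70% in size.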 The settings on record: LYMP2-001 lymphoblastoid cell viability; series mostly up to 92.2 µM. The method in brief: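 Human lymphoblastoid LYMP2-001 cells, 2500 per well, in complete medium, treated 24 h at 37 C. Viability from cellular ATP by CellTiter-Glo luminescence; AC50 from Hill-equation fits of qHTS concentration-response.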

A short description of assay [8]: Cell Viability - LYMP2-007 (AID 979).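 Note: cells exposed to compound for 24 h before reading; 0% = DMSO only and the negative end = 92 µM tetraoctylammonium bromide; nearly all actives have a fitted effect of over 60% in size.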 Particulars: LYMP2-007 lymphoblastoid cell viability; series mostly up to 92.2 µM. The method in brief:
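Acute toxicity is scored as a concentration-dependent fall in intracellular ATP in human lymphoblastoid cells treated 24 hr at 37 C, measured by luciferase luminescence; Hill-equation modelling yields AC50.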

Assay [9] can be described thus: Cell Viability - LYMP2-022 (AID 987).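 Note: 0% = DMSO alone and full effect = tetraoctylammonium bromide at 92 µM; nearly all actives have a fitted effect of over 55% in size.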 Particulars: LYMP2-022 lymphoblastoid cell viability; series mostly up to 92.2 µM. The gist of the method: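 Acute toxicity in a human lymphoblastoid line is scored as decreased intracellular ATP after 24 hr compound treatment at 37 C. ATP is measured by CellTiter-Glo luminescence; curves are fitted with the Hill equation to give AC50.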

Assay [10] is described as follows: Cell Viability - LYMP2-024 (AID 988).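 Note: plate controls were DMSO only for no effect and 92 µM tetraoctylammonium bromide for full effect; nearly all actives have a fitted effect of over 60% in size.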 The settings on record: LYMP2-024 lymphoblastoid cell viability; series mostly up to 92.2 µM. The method in brief:
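Acute toxicity is measured as concentration-dependent loss of intracellular ATP in a human lymphoblastoid line treated 24 hours at 37 C. Luciferase luminescence quantifies ATP; AC50 values come from standard Hill-equation modelling.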

The nature of assay [11]: qHTS assay for small molecule antagonists of retinoid X receptor alpha signaling (AID 588546).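 Note: cells stimulated with 9-cis-retinoic acid as agonist; % is set by controls: 0 for no effect and ±100 for the full control effect.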 Particulars: HEK293T RXRa-UAS-bla, beta-lactamase ratio, antagonist mode; measured here: W530 green channel, cytotoxicity proxy. The method in brief: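 Beta-lactamase reporter inhibition, read as CCF4 fluorescence ratio (ex 405, em 460/530 nm) after 2 h at RT. HEK293T UAS-bla cells, 2500/well, were stimulated with 9-cis-RA at 500 or 100 nM final alongside test compound for 18 h at 37 C.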

Assay [12] addresses Thyroid hormone receptor beta (Homo sapiens) (UniProt P10828). Briefly: qHTS assay for small molecule antagonists of thyroid hormone receptor beta signaling (AID 588547; active = well fitted inhibition curve with a large enough effect in the signal ratio, with a control signal flat, not every such curve was filed as active; the % refers to the signal ratio;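 note: cells stimulated with 0.4 nM T3 agonist during compound exposure; % is set by controls: 0 for no effect and ±100 for the full control effect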). The settings on record: TR-UAS-bla HEK293, beta-lactamase ratio, antagonist mode, 18 h. The method in brief: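 TR-UAS-bla GripTite HEK293 cells in 2% charcoal/dextran FBS medium were preincubated 4 h at 37 C, given compound (0.59 nM to 92 uM) plus 0.4 nM T3 (final) for 18 h, then CCF4 for 2 h at RT; Hill fit gave IC50.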

A short description of assay [13]: qHTS assay for small molecule disruptors of the mitochondrial membrane potential - 1 hr assay (AID 651754; calls by dose curve; note: % is set by controls: 0 for no effect and ±100 for the full control effect; nearly all actives have a fitted effect of over 35% in size). The settings on record: series mostly up to 92.2 µM. The method in brief:
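Steps: seed HepG2 cells and let attach overnight; pin-transfer compound or vehicle; incubate 1 hr at 37C; add Mito-MPS dye for 30 min; read two-channel fluorescence for monomer and aggregate forms.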

Assay [14] concerns the target Tumor necrosis factor (Homo sapiens) (UniProt P01375). In words: qHTS assay to identify small molecules that stimulate Tumor Necrosis Factor-alpha (TNF-alpha) secretion (AID 651757; active = well fitted curve in the direction sought with a large enough effect in the signal ratio; the % refers to the signal ratio; note: 0% is about no effect). The settings on record: Human cells, HTRF 665/615 ratio; series mostly up to 92.2 µM. The gist of the method: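 Secreted TNF-alpha from compound-treated THP-1 cells (17 hrs, 37 C) was quantified with a homogeneous time-resolved fluorescence antibody assay.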

Assay [15] in a line: qHTS assay for small molecule agonists of the antioxidant response element (ARE) signaling pathway measured by Nrf2-dependant transcriptional activity (AID 720636; active = well fitted curve in the direction sought with a large enough effect in the repeat runs; an effect the other way counts as inactive or inconclusive; note: % of control where 0% means no effect). Particulars: ARE-luc HepG2, Nrf2 luciferase reporter, 16 h; series mostly up to 92.4 µM. The method in brief:
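ARE-luc HepG2 cells carrying an Nrf2-responsive luciferase reporter were plated in medium with 1% dialyzed FBS, left 6 hr at 37 C to attach, then exposed to compound for 16 hr. Luciferase luminescence was read after ONE-Glo addition.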

Assay [16] is described as follows: qHTS for differential inhibitors of proliferation of Plasmodium falciparum line W2 (AID 1883).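 Note: potency is the fitted concentration of half-maximal effect; parasites grown with compound for 72 h before lysis and staining.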 Particulars: Potency: Plasmodium falciparum W2 proliferation inhibition; series mostly up to 28.7 µM.
Assay [17] in a line: MultiTox-Fluor Cytotoxicity Assay - LYMP1-002 - Dead Cells (AID 960). Note: nearly all actives have a fitted effect of over 60% in size. Note: potency is the fitted concentration of half-maximal effect. The settings on record: LYMP1-002 lymphoblastoid cells, dead-cell protease fluorescence; series mostly up to 46.1 µM. The method in brief: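 Acute cytotoxicity in a human lymphoblastoid line is scored as rising dead-cell protease signal after 16 hr exposure at 37 C, measured fluorometrically (485/520).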

Assay [18] has as its target Voltage-gated inwardly rectifying potassium channel KCNH2 (Homo sapiens) (UniProt Q12809). Briefly: qHTS Assay for Small Molecule Inhibitors of the Human hERG Channel Activity (AID 588834).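 Note: lower thallium flux fluorescence means stronger hERG block; nearly all actives have a fitted effect of over 50% in size.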 Note: potency is the fitted concentration of half-maximal effect. Particulars: U2OS BacMam hERG, FluxOR thallium flux fluorescence; series mostly up to 46.1 µM. The method in brief:
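U2OS cells BacMam-transduced with hERG, 2000 cells/well, compound ~10 min at 37 °C before stimulation buffer. FluxOR thallium flux fluorescence read kinetically on FDSS; decrease indicates block; AC50 from Hill fits.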

Assay [19] can be described thus: Cell Viability - LYMP2-014 (AID 983).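 Note: plate controls were DMSO only for no effect and 92 µM tetraoctylammonium bromide for full effect; nearly all actives have a fitted effect of over 50% in size.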 Particulars: LYMP2-014 lymphoblastoid cells, viability qHTS; series mostly up to 92.2 µM. The gist of the method:
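Decrease in intracellular ATP after 24 hr treatment at 37 C, measured by luciferase luminescence, indicated cytotoxicity. Concentration-response data were fitted with the standard Hill equation to give AC50.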

Assay [20] in a line: Cell Viability - LYMP2-016 (AID 984).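 Note: cells exposed to compound for 24 hours at 37 °C; % is set by controls: 0 for no effect and ±100 for the full control effect; nearly all actives have a fitted effect of over 55% in size.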 Particulars: LYMP2-016 lymphoblastoid cell viability, qHTS; series mostly up to 92.2 µM. The gist of the method:
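Human lymphoblastoid LYMP2-016 cells, 2500 per well, treated with compounds for 24 h at 37 C. Viability read as intracellular ATP by CellTiter-Glo luminescence after 30 min at room temperature; AC50 from Hill fits of concentration-response.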

From PubChem BioAssay (NCATS) come the findings set out here.

Molecules are shown by their SMILES. Inconclusive results are not listed. Activity calls are given as the source filed them. Unless noted, calls come from the whole dose curve; as a rule, active = well fitted curve in the direction sought with a large enough effect; inconclusive = small, poorly fitted or top-dose-only effect, or another doubt; inactive = no such curve, though single readings can be large; an effect the other way counts as inactive or inconclusive. A value given as a limit tells only on which side of the number the result lay.

Voltage-gated inwardly rectifying potassium channel KCNH2 (Homo sapiens), sequence (Q12809 whole entry, looked up): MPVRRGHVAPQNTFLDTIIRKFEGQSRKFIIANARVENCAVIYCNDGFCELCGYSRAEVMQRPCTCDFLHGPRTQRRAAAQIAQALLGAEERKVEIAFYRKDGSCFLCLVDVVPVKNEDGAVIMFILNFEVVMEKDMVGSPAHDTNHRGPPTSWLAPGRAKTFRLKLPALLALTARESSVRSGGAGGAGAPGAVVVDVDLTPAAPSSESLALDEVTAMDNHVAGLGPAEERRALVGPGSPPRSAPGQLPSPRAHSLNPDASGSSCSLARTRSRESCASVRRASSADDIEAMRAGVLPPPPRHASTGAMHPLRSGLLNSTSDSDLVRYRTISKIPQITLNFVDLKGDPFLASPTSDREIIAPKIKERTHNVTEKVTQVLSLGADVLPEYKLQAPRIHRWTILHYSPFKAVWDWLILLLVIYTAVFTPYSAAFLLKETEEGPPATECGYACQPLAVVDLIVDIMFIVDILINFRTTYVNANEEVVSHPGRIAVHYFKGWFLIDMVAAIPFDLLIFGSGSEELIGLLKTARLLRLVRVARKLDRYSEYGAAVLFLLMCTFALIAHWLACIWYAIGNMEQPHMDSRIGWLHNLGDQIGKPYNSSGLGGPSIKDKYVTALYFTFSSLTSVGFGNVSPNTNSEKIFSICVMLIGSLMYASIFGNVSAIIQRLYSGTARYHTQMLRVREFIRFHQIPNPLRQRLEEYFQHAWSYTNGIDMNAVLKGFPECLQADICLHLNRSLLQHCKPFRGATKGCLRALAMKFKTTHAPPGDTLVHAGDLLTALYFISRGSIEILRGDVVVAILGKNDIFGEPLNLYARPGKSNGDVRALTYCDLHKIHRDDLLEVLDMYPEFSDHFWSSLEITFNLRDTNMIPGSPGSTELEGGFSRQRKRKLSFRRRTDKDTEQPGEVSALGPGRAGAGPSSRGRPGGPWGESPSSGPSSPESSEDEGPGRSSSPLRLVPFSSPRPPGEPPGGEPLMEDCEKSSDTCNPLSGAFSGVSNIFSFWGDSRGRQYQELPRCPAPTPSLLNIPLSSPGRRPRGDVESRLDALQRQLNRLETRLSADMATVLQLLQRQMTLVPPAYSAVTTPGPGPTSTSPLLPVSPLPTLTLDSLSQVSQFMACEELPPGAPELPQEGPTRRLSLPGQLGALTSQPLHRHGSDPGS
Arylsulfatase A (Homo sapiens), sequence (P15289 whole entry, looked up): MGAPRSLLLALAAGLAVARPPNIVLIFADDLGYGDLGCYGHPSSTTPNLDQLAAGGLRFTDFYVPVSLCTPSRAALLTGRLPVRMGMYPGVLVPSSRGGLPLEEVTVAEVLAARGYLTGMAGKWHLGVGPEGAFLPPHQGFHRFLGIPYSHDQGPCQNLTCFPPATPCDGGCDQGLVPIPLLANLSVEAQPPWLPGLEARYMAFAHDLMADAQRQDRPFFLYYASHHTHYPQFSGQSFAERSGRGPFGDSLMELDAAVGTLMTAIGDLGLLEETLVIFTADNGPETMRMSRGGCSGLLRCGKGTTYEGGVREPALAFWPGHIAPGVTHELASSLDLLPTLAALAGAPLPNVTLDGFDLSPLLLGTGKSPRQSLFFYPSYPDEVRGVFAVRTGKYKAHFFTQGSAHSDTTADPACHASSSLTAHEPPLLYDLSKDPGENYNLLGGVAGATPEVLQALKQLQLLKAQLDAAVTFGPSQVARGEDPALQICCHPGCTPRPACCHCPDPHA
Chromobox protein homolog 1 (Homo sapiens), sequence (P83916 whole entry, looked up): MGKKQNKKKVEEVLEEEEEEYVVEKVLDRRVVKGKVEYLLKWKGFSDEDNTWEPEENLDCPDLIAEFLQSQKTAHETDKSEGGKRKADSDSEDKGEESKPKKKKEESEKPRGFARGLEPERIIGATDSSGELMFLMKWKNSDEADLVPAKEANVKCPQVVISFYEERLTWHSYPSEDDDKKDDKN
Tumor necrosis factor (Homo sapiens), sequence (P01375 whole entry, looked up): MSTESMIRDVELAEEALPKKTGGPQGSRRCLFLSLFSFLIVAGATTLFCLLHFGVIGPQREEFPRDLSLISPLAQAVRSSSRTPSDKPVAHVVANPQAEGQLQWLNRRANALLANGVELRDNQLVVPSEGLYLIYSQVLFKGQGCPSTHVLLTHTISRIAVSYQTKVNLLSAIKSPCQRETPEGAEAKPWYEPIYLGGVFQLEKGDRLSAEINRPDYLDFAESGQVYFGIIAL
Thyroid hormone receptor beta (Homo sapiens), sequence (P10828 whole entry, looked up): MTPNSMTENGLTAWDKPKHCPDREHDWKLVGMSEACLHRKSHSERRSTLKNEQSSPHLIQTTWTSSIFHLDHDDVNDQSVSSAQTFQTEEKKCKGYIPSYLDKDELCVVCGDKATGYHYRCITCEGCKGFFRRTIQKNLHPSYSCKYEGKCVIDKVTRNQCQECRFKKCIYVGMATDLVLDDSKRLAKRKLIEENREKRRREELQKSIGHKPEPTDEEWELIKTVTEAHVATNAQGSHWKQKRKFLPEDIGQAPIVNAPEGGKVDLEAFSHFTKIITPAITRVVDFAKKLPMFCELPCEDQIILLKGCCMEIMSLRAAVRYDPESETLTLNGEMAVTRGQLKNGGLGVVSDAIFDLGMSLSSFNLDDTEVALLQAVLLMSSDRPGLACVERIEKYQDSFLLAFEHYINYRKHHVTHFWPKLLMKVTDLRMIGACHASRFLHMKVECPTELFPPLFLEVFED

Regarding `Nc1nc(N)c2nc(CNc3ccc(C(=O)NC(CCC(=O)O)C(=O)O)cc3)cnc2n1` (stereo not given), the Potency in assay [1] is 0.1 µM (active). Also, the Potency result in [2] is “inactive”.
As for `CN1C2CCC1CC(OC(=O)C(CO)c1ccccc1)C2` (stereo not given), in [3], the Potency was 8.91 µM (active). Besides, the Potency result in assay [2] was “inactive”.
On to `NO`, for which, in assay [4], the Potency is 0.006 µM (active). Moreover, the Potency entry in [2] is “inactive”.
In the case of `CC(C)COC(=O)c1ccccc1C(=O)OCC(C)C`, the Potency in [5] is > 92 µM (inactive). The outcome in [6], in assay [7], in [8], in [9], in [10] and in assay [14] was inactive. Moreover, in assay [11], the max response was -12.2%. For the same molecule, the activity change % (negative = inhibition) in [12] was 9.26% (inactive). The Potency result in assay [13] and in assay [15] was “inactive” throughout.
Regarding `N#C/C(=C\c1ccc(O)c(O)c1)C(=O)NCCCNC(=O)/C(C#N)=C/c1ccc(O)c(O)c1`, the Potency was 2.24 µM (active) in assay [3], 2.24 µM (active) in [16] and 3.77 µM (active) in [4].
Turning to `Oc1ccccc1O`, the Potency in assay [17] is 20 µM (active); in [16] it was 10 µM (active).
Turning to `O=c1oc(Cl)c(Cl)c2ccccc12`, in assay [4], the Potency was 39.8 µM (active).
Take `CN1[C@@H](CC(=O)c2ccccc2)CCC[C@H]1C[C@H](O)c1ccccc1`: the Potency in assay [3] was 10 µM (active); in [16], 3.98 µM (active); in assay [18], 4.47 µM (active). The Potency entry in assay [2] was “inactive”.
Consider `CC(=O)/C=C/c1ccccc1`, for which the Potency in assay [5] is > 92 µM (inactive). The molecule was classed as inactive in assay [6], in [7], in [8], in [19], in assay [20] and in assay [9]. Also, the molecule was classed as inactive in assay [10] and in assay [14]. The Potency result in [17], in [18], in assay [13] and in [15] was “inactive” throughout. For the same molecule, in assay [11], the max response was -5.45%.
`COC1=CC(=O)OC(CCc2ccc3c(c2)OCO3)C1` (stereo not given): the Potency result in assay [17], in assay [18], in assay [13] and in assay [15] was “inactive” each time. Further, the outcome in assay [19], in assay [20] and in [14] was inactive. The activity change % (negative = inhibition) in [12] is -2% (inactive). The activation in assay [1] is -6.75% (inactive).
